# Measurements as given in PubChem BioAssay AID2546 (National Center for Advancing Translational Sciences (NCATS), 2010).
# Screen size: about 310,000 compounds; about 11,000 (3.5%) were called active. Not shown: some 8% with an inconclusive outcome. The list comes from a sample in which actives are over-represented; it also holds similar structures and randomly drawn compounds. A call without a number means that no potency is given here. Unmarked numbers belong to inactive results. Calls follow the shape of the dose curve; as a rule, active = well fitted inhibition curve with a large enough effect; inconclusive = small, poorly fitted or top-dose-only effect, or effect the other way; inactive = flat fitted curve, though single readings scatter.
# Assay: VP16 counterscreen qHTS for inhibitors of ROR gamma transcriptional activity;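 also: Gal4-VP16 expression switched on by copper sulfate through the metallothionein promoter; nearly all actives have a fitted effect of over 50% in size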
# Conditions: Drosophila S2 Gal4-VP16 UAS-luciferase, luminescence, 20 h; series mostly up to 53.6 µM
# Potency is read from the fitted curve at half-maximal effect.
Structure (SMILES),Potency,"activity, negative = inhibition"
COc1ccc(Nc2ncnc3ccc(OC)cc23)cc1,inactive,–
COc1c(Cl)cc(C(=O)Nc2ccc(Cl)cn2)cc1Cl,inactive,–
COc1ccc(Nc2cc(C)nc(-n3nc(C)cc3C)n2)cc1,1.12 µM (active),–
Cc1ccc(NC(=O)c2cc(-c3ccccc3O)n[nH]2)cc1C,inactive,–
O=C(/C=C/c1ccc(Cl)cc1Cl)c1cccnc1,6.31 µM (active),–
CCCNC(=O)CSc1nc(Cc2ccccc2)nc2ccccc12,inactive,–
COc1cccc(C(C(=O)NC2CCCC2)N(C(=O)c2ccco2)c2cccc(C(C)=O)c2)c1OC (centres undefined),inactive,–
Cc1nc2ccc(S(=O)(=O)N(C)CC(=O)NC(C)c3ccccc3)cc2s1 (centres undefined),inactive,–
Cc1ccc(S(=O)(=O)Nc2nc(C)cc(N/N=C/c3ccc(O)cc3)n2)cc1,inactive,–
COc1cc2c(cc1OC)C(C)N(S(=O)(=O)c1cnc(Cl)c(Cl)c1)CC2 (centres undefined),inactive,–
O=C(/C=C/c1ccc(Cl)c([N+](=O)[O-])c1)c1cccnc1,inactive,–
Cc1cccc(-n2c(C)cc(/C=N/NC(N)=S)c2C)c1,2.82 µM (active),–
Cc1ccc(Oc2nc(-c3ccccn3)nc3ccccc23)cc1,3.16 µM (active),–
CCOc1ccccc1NS(=O)(=O)c1c[nH]c(C(=O)OC)c1,inactive,–
Cc1ccc(S(=O)(=O)c2c[nH]c3ccc(C)cc3c2=O)cc1,inactive,–
COc1ccccc1NC(=O)c1ccc(N2CC3CC(C2)c2cccc(=O)n2C3)c(NC(=O)c2cccnc2)c1 (centres undefined),inactive,–
CC(=O)N1c2ccc(S(=O)(=O)N3CCC(C(=O)NCc4ccc(F)cc4)CC3)cc2CC1C (centres undefined),inactive,–
CCOC(=O)c1c(C)nc(-c2ccccc2)nc1NC(=O)C(C)C,inactive,–
O=C(Oc1ccc(-c2nc(-c3ccccn3)no2)cc1)c1ccccc1,6.31 µM (active),–
CCOc1ccc(/C=N\NC(=O)c2c(C)nc3cc(C)ccn23)cc1,inactive,–
O=C(c1ccc(OC2CCN(C/C=C/c3ccc(F)cc3)CC2)cc1)N1CCCCC1,inactive,–
Cc1c(C(=O)N2CCCc3ccccc32)oc2ccccc12,inactive,–
Cc1ccc(S(=O)(=O)NNC(=O)/C=C/c2cccc(F)c2)cc1,inactive,–
O=C(NCC1COc2ccccc2O1)C1(c2ccccc2)CCCC1 (centres undefined),inactive,–
Cc1cc(O)ccc1-c1cnc2ccccc2n1,inactive,–
O=C(CN1C(=O)S/C(=C\c2ccccc2Cl)C1=O)NC1C=CS(=O)(=O)C1 (centres undefined),inactive,–

Structure (SMILES),Potency,"activity, negative = inhibition"
Cc1ccc(C(=O)COC(=O)CCN2C(=O)C3C4CCC(C4)C3C2=O)cc1C (centres undefined),inactive,–
CN(CC(=O)NCc1ccc(Cl)cc1)S(=O)(=O)c1cccs1,inactive,–
CN(C)/C=C1\C=C(c2ccccc2)OC1=O,35.5 µM (active),–
COc1cccc(CNC(=O)C2CCCN(c3ncnc4c3nc3n4CCCCC3)C2)c1 (centres undefined),inactive,–
S=C(Nc1ccc(Br)cc1)NC1CCN(Cc2ccccc2)CC1,15.8 µM (active),–
COc1ccc(-c2csc(Nc3ccccn3)n2)cc1,–,-8.73% [at 10 µM]
CCSc1nnc(-c2cc3c(s2)-c2ccccc2CC3)o1,2.51 µM (active),–
Clc1ccc(CN2CCN(/N=C/c3cccnc3)CC2)cc1,inactive,–
COc1cc(N=Cc2c(O)c3ccccc3oc2=O)c(OC)cc1Cl,inactive,–
COc1ccc(C2CC(=O)Nc3cc(C)c(C)cc32)c(OC)c1OC (centres undefined),inactive,–
COCCN(CCOC)S(=O)(=O)c1ccc(C(=O)Nc2nc3c(s2)CCc2ccccc2-3)cc1,12.6 µM (active),–
O=C(Nc1ccc(C(=O)O)cc1)/C(=C/c1ccc([N+](=O)[O-])cc1)NC(=O)c1ccccc1,inactive,–
COc1ccccc1C(=O)NC(CCSC)C(=O)NNC(=O)c1csc(N2CCOCC2)n1 (centres undefined),inactive,–
COC(=O)C1[C@H]2SC(C)(C)C(C(=O)OC)N2C(=O)N1Cc1nc2ccccc2s1 (some centres undefined),inactive,–
O=C(CNC(=O)OCc1ccccc1)NC1CCCCNC1=O (centres undefined),inactive,–
COC(=O)c1ccc(CN2CCCC(C(=O)Nc3cccc(-n4cnnn4)c3)C2)cc1 (centres undefined),inactive,–
COc1ccc(N(Cc2ccc(N(C)C)cc2)C(=O)c2ccc(S(C)(=O)=O)cc2)cc1,inactive,–
CC(=O)N1c2ccc(S(=O)(=O)NCCC(=O)N(C)C3CCCCC3)cc2CC1C (centres undefined),inactive,–
COc1ccc(-c2csc(Nc3ccc(O)cc3)n2)cc1,12.6 µM (active),–
O=C(Nc1ccccc1C(=O)NCC1CCCO1)c1ccccc1F (centres undefined),inactive,–
O=C1Nc2cc(C(=O)N3CCN(c4ccc(F)cc4)CC3)ccc2NC1CSCc1cccc(F)c1 (centres undefined),inactive,–
CCc1ccccc1N(CC(=O)NCC1CCCO1)C(=O)CCC(=O)Nc1nccs1 (centres undefined),inactive,–
CCOC(=O)c1c(C)[nH]c(C(=O)NCc2ccccc2OC)c1C,inactive,–
CCN(C(=O)CN1C(=O)/C(=C/c2ccc(F)cc2)SC1=S)C1CCS(=O)(=O)C1 (centres undefined),inactive,–
Cc1cc(NC(=O)CCC(=O)N(Cc2ccccc2)C(C(=O)NC2CCCC2)c2ccc(C)o2)no1 (centres undefined),inactive,–
Cc1ccc(S(=O)(=O)Oc2ccc(/C=N/NC(=O)c3ccncc3)cc2)cc1,inactive,–

Structure (SMILES),Potency,"activity, negative = inhibition"
Cc1ccc(NC2CCCN(C(=O)CCc3cn[nH]c3)C2)cc1C (centres undefined),inactive,–
O=C(NCCCN1CCCC1=O)C(=O)NCC1OCCN1S(=O)(=O)c1ccc(Br)cc1 (centres undefined),inactive,–
Cc1c(C(=O)N/N=C/c2ccccc2)[nH]c2c([N+](=O)[O-])cccc12,inactive,–
COc1ccccc1C(=O)N(C1=NC(C)CS1)c1ccc(Cl)cc1 (centres undefined),inactive,–
COc1cc(C(=O)NCc2cc3cc(Cl)ccc3n2C)cc(OC)c1OC,inactive,–
Cc1ccc(-c2nn(-c3ccccc3)cc2/C=N/NC(=O)c2ccc3c(c2)OCO3)cc1,inactive,–
COc1ccccc1-c1nnc(SCC(=O)Nc2ccccc2)o1,inactive,–
CCOC(=O)c1c(NC(=O)c2ccc(S(=O)(=O)N(C)CC3CCCO3)cc2)sc2c1CC(C)(C)NC2(C)C (centres undefined),inactive,–
CCOc1ccc(N(C)Cc2cc(=O)oc3ccc(OC)cc23)cc1,inactive,–
Cc1csc(NC(=O)CSc2nnc(-c3cccnc3)o2)n1,inactive,–
O=C(Cc1csc(Nc2nc(=S)[nH]c3ccccc23)n1)NCCCN1CCN(c2cccc(Cl)c2)CC1,7.08 µM (active),–
O=C(Nc1ccc(F)cc1)C(=O)c1cn(CC(=O)N2CCOCC2)c2ccccc12,inactive,–
Cc1nn(-c2ccccc2)c(C)c1C(=O)OCC(=O)NC(=O)NC1CCCCC1,inactive,–
C[C@@H](NC(=O)OC(C)(C)C)c1nnc(S(=O)(=O)Cc2ccccc2)o1,4.47 µM (active),–
COC(=O)c1c(NC(=O)C2CC(C)=C(C)CC2C(=O)O)sc2c1CCCCC2 (centres undefined),inactive,–
COCCCNC(=S)NC(=O)c1ccc([N+](=O)[O-])cc1,17.8 µM (active),–
O=[N+]([O-])c1ccc(N(CCO)Cc2ccccc2)c([N+](=O)[O-])c1,inactive,–
COc1ccc(Cc2nc3ccc(C(=O)NCC4CCOCC4)cc3o2)cc1OC,inactive,–
COc1ccc(CN2C3CCCC2CC(NC(=O)c2cccc(F)c2)C3)cc1 (centres undefined),inactive,–
CC(=O)Nc1cccc(NC(=O)c2ccc3c(c2)CCN3S(C)(=O)=O)c1,inactive,–
CCCCc1nc2cc(C(=O)N3CCCCC3CCO)ccc2o1 (centres undefined),inactive,–
O=C(Nc1cn(-c2ccccc2)nc1-c1ccccc1)c1ccccc1,inactive,–
CC1CC(C)CN(c2ccc(S(=O)(=O)N3CCOCC3)cc2)C1 (centres undefined),inactive,–
Cc1ccc(/C=N/NC(=O)c2cc3ccccc3cc2O)o1,1.58 µM (active),–
COc1ccc(/C=C2\SC(=S)N(CCC(=O)Nc3cccc(C(=O)O)c3)C2=O)cc1OC,inactive,–
N#CC(C#N)=CN=c1ccn(Cc2ccc(Cl)cc2Cl)cc1,inactive,–

Structure (SMILES),Potency,"activity, negative = inhibition"
CCc1ccc(/C=N/NC(=O)c2nnn(-c3nonc3N)c2CN2CCc3ccccc32)cc1,inactive,–
O=C1N/C(=N\N=C\c2ccco2)SC1Cc1ccc(F)cc1 (centres undefined),4.47 µM (active),–
Cn1c2ccccc2c(=O)c2c(=O)n(Cc3ccco3)c(COc3ccccc3)nc21,17.8 µM (active),–
CC(C)CNC(=O)C(=O)NCc1ccccc1,inactive,–
CCCCOc1ccc(C(C)(O)CCN2CCOCC2)cc1 (centres undefined),inactive,–
Fc1ccc2[nH]c3c(N4CCN(Cc5ccc6c(c5)OCO6)CC4)ncnc3c2c1,7.08 µM (active),–
CCOCCCN(C)C1CCN(C(=O)c2oc3ccccc3c2NC(=O)COc2cccc(C)c2)CC1,inactive,–
COc1cc(CN2CCC(n3nccc3NC(=O)CCCc3ccccc3)CC2)ccc1O,inactive,–
Cc1ccnc(N2CCCC(C(=O)NC3CC3)C2)n1 (centres undefined),inactive,–
COc1ccc(C)cc1N(C(=O)Cn1nnc(-c2ccc(C)o2)n1)C(C(=O)NC1CCCC1)c1ccncc1 (centres undefined),inactive,–
CC1(C)Cc2c(sc(NC(=O)C(=O)NCC3CCCO3)c2C(=O)O)CO1 (centres undefined),inactive,–
C=C(C(C)=O)C(O)c1cccs1 (centres undefined),inactive,–
COc1ccc(Oc2c(Cl)cnn(-c3ccccc3)c2=O)cc1,inactive,–
Fc1ccc(CSc2nnc(-c3cc4c(s3)-c3ccccc3CC4)o2)cc1,inactive,–
O=C(Nc1ccccc1)N1CCN(Cc2ccccc2)CC1,inactive,–
CN1CCN(S(=O)(=O)c2ccc(NC(=S)NC(=O)C3CC3)cc2)CC1,inactive,–
CC1=NN(Cc2ccccc2)C(=O)/C1=C/c1ccc(N(C)C)cc1,inactive,–
COc1ccc(NS(=O)(=O)c2cc(C(=O)Nc3ccccc3C(=O)O)ccc2C)cc1,inactive,–
COC(=O)/C=C\C(=O)Nc1cccc([N+](=O)[O-])c1,1.26 µM (active),–
Cc1ccc(C(=O)N2CC(=O)Nc3ccc(F)cc3C2c2ccc(F)cc2)cc1 (centres undefined),inactive,–
COc1ccc(/C=C/C2=CC(C)(C)NC(=S)N2)c(OC)c1,3.55 µM (active),–
Cc1cc(C(=O)CSc2nc(N)cc(=O)[nH]2)c(C)n1CCc1ccc(Cl)cc1,inactive,–
COc1ccc([N+](=O)[O-])cc1NCC(=O)c1ccc(C)cc1,inactive,–
O=C(CC1Nc2ccccc2NC1=O)Nc1ccccc1 (centres undefined),5.01 µM (active),–
C=CCn1c(=S)[nH]c2scc(-c3ccco3)c2c1=O,7.94 µM (active),–
CC1(C)Cc2cccc(OCC(=O)NCc3ccccc3)c2O1,inactive,–
